Measured values reported in PubChem BioAssay (Tox21).
Records with an inconclusive call do not appear. Activity calls are given as the source filed them. Unless noted, calls follow the shape of the dose curve; as a rule, active = well fitted curve in the direction sought with a large enough effect in the repeat runs; inconclusive = weak or mixed curves; inactive = no such curve, though single readings can be large; an effect the other way counts as inactive or inconclusive.

What was measured:
[1] = qHTS assay to identify small molecule antagonists of the retinoid acid receptor (RAR) signaling pathway - cell viability counter screen (AID 1159551); also: nearly all actives have a fitted effect of over 35% in size
How it was run: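 Cytotoxicity counter screen: ATP content quantified by CellTiter-Glo luminescence in C3RL4 cells treated 6 hr at 37 C with compound and retinol (1 uM final). Cells plated at 1,000/well and cultured overnight before dosing.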

[2] = qHTS assay to identify small molecule antagonists of the retinoic acid receptor (RAR) signaling pathway (AID 1159552; also: nearly all actives have a fitted effect of over 50% in size)
How it was run: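 Readout: luciferase luminescence, 30 min post-reagent at RT. Setup: C3RL4 RARE reporter cells, compounds plus retinol 1 uM final, 6 hr incubation at 37 C and 5% CO2.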

[3] = qHTS assay to identify small molecule agonists of the retinoic acid receptor (RAR) signaling pathway (AID 1159553); also: potency is read from the fitted curve at half-maximal effect
How it was run: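 Luminescence was measured 30 min after luciferase reagent addition at room temperature. Before that, C3RL4 reporter cells (1,000 per well, plated overnight) were treated with compound for 6 hr at 37 C and 5% CO2.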

[4] = qHTS assay to identify small molecule antagonists of the estrogen related receptor (ERR) signaling pathway from Tox21 library - cell viability counter screen (AID 1224834); also: nearly all actives have a fitted effect of over 30% in size
How it was run: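 CellTiter-Fluor fluorescence, read after 30 min at 37 C, measures viability of ERR cells. Cells plated at 2,000/well and incubated 6 h before pin-tool compound addition, then exposed 17.5 hours at 37 C.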

[5] = qHTS assay to identify small molecule agonists of the constitutive androstane receptor (CAR) signaling pathway - cell viability counter screen (AID 1224836); also: nearly all actives have a fitted effect of over 45% in size
How it was run: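 Compound titrations (15 concentrations) went onto HepG2-CYP2B6-hCAR cells 4 h after seeding, alongside PK11195 at a final 0.75 uM; a 23 h, 37 C/5% CO2 incubation preceded CellTiter-Fluor viability measurement.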

[6] = biological target: Nuclear receptor subfamily 1 group I member 3 (Homo sapiens) (UniProt Q14994); experiment: qHTS assay to identify small molecule antagonists of the constitutive androstane receptor (CAR) signaling pathway (AID 1224838);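 also: HepG2 cells stably expressing hCAR with CYP2B6 luciferase reporter stimulated by CITCO; nearly all actives have a fitted effect of over 40% in size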
How it was run: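 Antagonism measured as luciferase signal (ONE-Glo, 30 min, room temperature) in CAR-stimulated cells: HepG2-CYP2B6-hCAR double-stable line exposed 24 hr at 37 C to compound in a 15-point series plus 50 nM CITCO.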

[7] = biological target: Nuclear receptor subfamily 1 group I member 3 (Homo sapiens) (UniProt Q14994); experiment: qHTS assay to identify small molecule agonists of the constitutive androstane receptor (CAR) signaling pathway (AID 1224839);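 also: HepG2 cells stably carrying human CAR and a CYP2B6 luciferase reporter; nearly all actives have a fitted effect of over 15% in size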
How it was run: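 In this screen, CAR-driven CYP2B6 promoter activity is measured by luminescence in HepG2-CYP2B6-hCAR cells after 24 h with test compounds and 0.75 uM PK11195 (final concentration).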

[8] = qHTS assay to identify small molecule antagonists of the estrogen related receptor signaling pathway with the pleiotropic PPARgamma coactivator (PGC) from Tox21 10K library - cell viability counter screen (AID 1224840; active = well fitted cell-killing curve with a large enough effect in the repeat runs, not every such curve was filed as active; also: nearly all actives have a fitted effect of over 40% in size)
How it was run: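 Counter-screen for cytotoxicity: after 17.5 h compound exposure at 37 C, CellTiter-Fluor reagent added to PGC/ERR cells for 30 min and fluorescence read. Cells were seeded at 2,000 per well 6 h before dosing.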

[9] = biological target: Thyrotropin receptor (Homo sapiens) (UniProt P16473); experiment: qHTS assay to identify small molecule agonists of the thyroid stimulating hormone receptor (TSHR) signaling pathway (AID 1224843; calls by dose curve; also: nearly all actives have a fitted effect of over 45% in size)
How it was run: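 Compounds are titrated over 15 concentrations, in triplicate, onto TSHR-HEK293 cells seeded at 800/well. Plates sit 30 min at room temperature before cAMP-d2 and anti-cAMP cryptate are added; signal is read after a further hour.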

[10] = qHTS assay to identify small molecule agonists of the hypoxia (HIF-1) signaling pathway - cell viability counter screen (AID 1224844; calls by dose curve; also: nearly all actives have a fitted effect of over 50% in size)
How it was run: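 Cytotoxicity measured by CellTiter-Glo ATP luminescence in the wells also read for beta-lactamase signal. Cells were HRE-bla ME-180 (2,000/well, 0.5% dialyzed FBS), exposed to compounds for 17 h at 37C.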

[11] = qHTS assay to identify small molecule agonists of H2AX (AID 1224845; active = well fitted activation curve with a large enough effect in the signal ratio in the repeat runs, not every such curve was filed as active; the % refers to the signal ratio)
How it was run: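 Wild-type CHO-K1 cells plated overnight, then exposed 3 hr at 37C to compounds at 15 concentrations (0.76% DMSO). Lysed, then HTRF anti-pH2AX(S139)-cryptate/anti-H2AX-d2 detection after 24 hr at room temperature; emissions 665 and 620 nm.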

[12] = qHTS assay to identify small molecule agonists of the hypoxia (HIF-1) signaling pathway (AID 1224846; active = well fitted activation curve with a large enough effect in the signal ratio in the repeat runs, not every such curve was filed as active; the % refers to the signal ratio)
How it was run: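 Compounds added to ME-180 cells carrying hypoxia-response-element beta-lactamase reporter (0.5% dialyzed FBS, 5 h preplating), 17 h at 37C; agonist activity detected by CCF4-AM B/G FRET read-out.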

[13] = qHTS assay to identify small molecule agonists of H2AX - cell viability counter screen (AID 1224847; calls by dose curve; also: top concentration of the series differs between compounds; nearly all actives have a fitted effect of over 30% in size)
How it was run: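 Read-out: CellTiter-Glo luminescence, 30 min RT. Cells: wild-type CHO-K1, 1000/well, 10% FBS, plated overnight at 37C. Treatment: 15 concentrations, 3 hr, 37C, 0.76% DMSO.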

[14] = qHTS RealTime-Glo MT Cell Viability Assay in HepG2 cells - 24 hour (AID 1224867); also: nearly all actives have a fitted effect of over 50% in size
How it was run: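 HepG2 suspension premixed with RealTime-Glo reagents is plated at 600 cells per well and left 5 h at 37 C/5% CO2. Compounds in DMSO then go in, and bioluminescence reflecting viable cell number is recorded over 40 h.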

[15] = biological target: Luciferin 4-monooxygenase (Photinus pyralis) (UniProt P08659); experiment: qHTS assay to identify small molecule inhibitors of firefly luciferase (AID 1224835); also: nearly all actives have a fitted effect of over 25% in size; also: potency is read from the fitted curve at half-maximal effect
How it was run: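 Quantitative HTS format; KM concentrations of both substrates. Purified P. pyralis FLuc activity quantified from luminescence images.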

[16] = qHTS assay to identify small molecule antagonists of the constitutive androstane receptor (CAR) signaling pathway - cell viability counter screen (AID 1224837); also: nearly all actives have a fitted effect of over 45% in size
How it was run: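 Cytotoxicity counter-screen: CellTiter-Fluor fluorescence after 23 h compound exposure (15-point qHTS) in double-stable HepG2-CYP2B6-hCAR cells, with 50 nM CITCO added.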

[17] = qHTS assay to identify small molecule antagonists of the estrogen related receptor signaling pathway with the pleiotropic PPARgamma coactivator (PGC) from Tox21 10K library (AID 1224841; call rule not given here; also: actives are mostly falling curves and most rising ones were filed inactive; nearly all actives have a fitted effect of over 50% in size)
How it was run: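 Luminescence (One-Glo, 30 min at room temperature) after 18 h compound treatment at 37 C of PGC/ERR reporter cells plated at 2,000 cells/well and settled 6 h beforehand.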

[18] = qHTS assay to identify small molecule agonists of the estrogen related receptor signaling pathway with the pleiotropic PPARgamma coactivator (PGC) from Tox21 10K library (AID 1224842); also: nearly all actives have a fitted effect of over 15% in size
How it was run: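 PGC/ERR reporter cells (NTP line) were seeded 2,000 per well, rested 6 h at 37 C/5% CO2, then pin-dosed with compounds in DMSO for 18 h at 37 C; luciferase read by One-Glo luminescence after 30 min at room temperature.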

[19] = qHTS assay to identify small molecule antagonists of the estrogen related receptor (ERR) signaling pathway from Tox21 library (AID 1224848); also: nearly all actives have a fitted effect of over 50% in size
How it was run: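 First, 2,000 ERR cells per well were plated and held 6 h at 37 C/5% CO2. Next, compounds in DMSO were pinned in and left 18 h at 37 C. Finally, ONE-Glo was added and luminescence read after 30 min at room temperature.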

[20] = qHTS assay to identify small molecule agonists of the estrogen related receptor (ERR) signaling pathway from Tox21 library (AID 1224849; calls by dose curve; also: nearly all actives have a fitted effect of over 15% in size); settings: ERR reporter cell line, ONE-Glo luciferase, 18 h; at 92.4 µM (top of the series) unless noted
How it was run: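 Luminescent agonist read-out (One-Glo, 30-minute room-temperature incubation) following 18-hour compound treatment at 37 C of the ERR cell line, which had been plated 6 hours before dosing.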
% is scaled to controls: 0 for no effect and ±100 for the full control effect.

Thyrotropin receptor (Homo sapiens), sequence (P16473 whole entry, looked up): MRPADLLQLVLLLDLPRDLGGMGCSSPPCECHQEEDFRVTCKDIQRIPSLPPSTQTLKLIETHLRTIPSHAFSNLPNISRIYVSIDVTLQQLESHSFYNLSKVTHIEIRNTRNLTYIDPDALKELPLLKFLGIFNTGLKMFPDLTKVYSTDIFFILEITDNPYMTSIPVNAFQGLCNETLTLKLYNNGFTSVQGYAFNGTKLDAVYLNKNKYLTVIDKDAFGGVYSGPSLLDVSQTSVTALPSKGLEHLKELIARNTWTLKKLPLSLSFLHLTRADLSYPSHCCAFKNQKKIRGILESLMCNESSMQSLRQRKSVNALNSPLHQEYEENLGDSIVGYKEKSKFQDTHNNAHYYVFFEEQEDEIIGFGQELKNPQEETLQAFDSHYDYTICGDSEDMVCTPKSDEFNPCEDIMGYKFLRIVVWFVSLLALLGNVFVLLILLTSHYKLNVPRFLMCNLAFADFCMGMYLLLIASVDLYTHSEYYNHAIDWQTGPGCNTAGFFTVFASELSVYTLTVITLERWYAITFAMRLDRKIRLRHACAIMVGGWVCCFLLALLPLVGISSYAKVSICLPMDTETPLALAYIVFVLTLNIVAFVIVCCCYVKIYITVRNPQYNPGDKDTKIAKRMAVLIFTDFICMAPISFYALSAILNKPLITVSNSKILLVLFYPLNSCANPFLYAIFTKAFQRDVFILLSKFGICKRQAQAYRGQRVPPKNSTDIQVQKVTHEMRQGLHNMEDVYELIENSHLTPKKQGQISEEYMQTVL
Luciferin 4-monooxygenase (Photinus pyralis), sequence (P08659 whole entry, looked up): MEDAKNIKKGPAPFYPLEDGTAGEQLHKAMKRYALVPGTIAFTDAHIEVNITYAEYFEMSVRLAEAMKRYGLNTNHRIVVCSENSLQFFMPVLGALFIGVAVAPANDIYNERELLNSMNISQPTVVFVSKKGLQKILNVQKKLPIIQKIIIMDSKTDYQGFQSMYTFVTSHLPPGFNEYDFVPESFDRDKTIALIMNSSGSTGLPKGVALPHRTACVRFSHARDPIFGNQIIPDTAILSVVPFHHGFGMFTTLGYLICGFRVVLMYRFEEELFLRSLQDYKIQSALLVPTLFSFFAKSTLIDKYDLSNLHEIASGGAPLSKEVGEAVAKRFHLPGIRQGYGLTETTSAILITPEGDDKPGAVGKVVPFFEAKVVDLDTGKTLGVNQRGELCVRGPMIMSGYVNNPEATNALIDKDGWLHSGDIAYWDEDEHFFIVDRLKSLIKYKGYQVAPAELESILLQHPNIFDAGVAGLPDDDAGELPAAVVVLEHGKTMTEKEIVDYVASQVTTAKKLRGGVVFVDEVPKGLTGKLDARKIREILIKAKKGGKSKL
Nuclear receptor subfamily 1 group I member 3 (Homo sapiens), sequence (Q14994 whole entry, looked up): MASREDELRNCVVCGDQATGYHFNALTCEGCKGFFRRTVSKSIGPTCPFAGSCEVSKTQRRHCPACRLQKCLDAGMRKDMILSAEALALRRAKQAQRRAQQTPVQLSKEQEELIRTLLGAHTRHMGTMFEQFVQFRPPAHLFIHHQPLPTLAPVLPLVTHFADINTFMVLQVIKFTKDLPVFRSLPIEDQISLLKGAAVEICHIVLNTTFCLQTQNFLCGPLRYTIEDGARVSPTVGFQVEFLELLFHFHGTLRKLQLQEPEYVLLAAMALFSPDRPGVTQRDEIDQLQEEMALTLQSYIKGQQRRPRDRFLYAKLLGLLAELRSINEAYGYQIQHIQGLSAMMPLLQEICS

CC(O)CCCCn1c(=O)c2c(ncn2C)n(C)c1=O (stereo not drawn)
inactive: outcome [1] | outcome [2] | Potency [3] | outcome [4] | outcome [5] | outcome [6] | Potency [7] | outcome [8] | Potency [9] | outcome [10] | outcome [11] | outcome [12] | outcome [13] | outcome [14]

NC[C@H]1O[C@H](O[C@H]2[C@H](O)[C@@H](O[C@H]3O[C@H](CO)[C@@H](O)[C@H](N)[C@H]3O)[C@H](N)C[C@@H]2N)[C@H](N)[C@@H](O)[C@@H]1O
inactive: activity change, negative = cytotoxicity [1] -1.43% [at 19 µM] | activity, negative = inhibition [2] -0.0699% [at 19 µM] | Potency [3] | viability change, negative = cytotoxic [4] 2% [at 19 µM] | viability change, negative = cytotoxic [5] -10.3% [at 19 µM] | viability change, negative = cytotoxic [8] 1.41% [at 19 µM] | activation [9] -7.89% [at 19 µM] | activity change, negative = cytotoxicity [10] 6.36% [at 15.8 µM] | activation (H2AX phosphorylation) [11] -4.26% [at 31.6 µM] | activation [12] -0.993% [at 15.8 µM] | activity change, negative = cytotoxicity [13] -0.161% [at 31.6 µM] | activity change, negative = cytotoxicity [14] 0.499% [at 15.8 µM]

CCCc1ncc(C(=O)O)s1
inactive: outcome [1] | outcome [2] | Potency [3] | Potency [15] | outcome [5] | outcome [16] | outcome [6] | Potency [7] | outcome [8] | Potency [17] | Potency [18] | outcome [10] | outcome [11] | outcome [12] | outcome [13] | outcome [19] | activity change, positive = activation [20] 3.45% [at 42.5 µM] | outcome [14]

COc1ccc2cc(CCC(C)=O)ccc2c1
inactive: outcome [1] | outcome [2] | outcome [5] | outcome [16] | outcome [8] | Potency [17] | Potency [9] | outcome [10] | outcome [11] | outcome [13] | outcome [14]
active: Potency [3] 3.35 µM | Potency [15] 13.8 µM | activity change, positive = activation [20] 114% [at 42.5 µM]

O=C(O)CCC(=O)Nc1ccc(S(=O)(=O)Nc2nccs2)cc1
inactive: outcome [1] | outcome [2] | Potency [3] | outcome [5] | outcome [16] | outcome [6] | outcome [8] | Potency [17] | Potency [18] | outcome [10] | outcome [11] | outcome [13] | outcome [19] | activity change, positive = activation [20] 8.26% [at 42.5 µM] | outcome [14]

CC12CCCC=C1C(=O)OC2=O (stereo not drawn)
inactive: outcome [1] | outcome [2] | Potency [3] | outcome [4] | outcome [5] | outcome [16] | outcome [8] | Potency [9] | outcome [10] | outcome [11] | outcome [12] | outcome [13] | outcome [14]

O=C(O)P(=O)(O)O
inactive: outcome [1] | outcome [2] | Potency [3] | Potency [15] | outcome [5] | outcome [16] | outcome [6] | Potency [7] | outcome [8] | Potency [9] | outcome [10] | outcome [11] | outcome [14]

CCCCS
inactive: outcome [1] | outcome [2] | Potency [3] | outcome [4] | outcome [5] | outcome [16] | outcome [6] | Potency [7] | outcome [8] | Potency [9] | outcome [10] | outcome [11] | outcome [13] | outcome [14]

CC(C)OCCO
inactive: outcome [1] | outcome [2] | Potency [3] | Potency [15] | outcome [5] | outcome [16] | outcome [6] | Potency [7] | outcome [8] | Potency [17] | Potency [18] | outcome [10] | outcome [11] | outcome [12] | outcome [13] | outcome [19] | activity change, positive = activation [20] 6.53% | outcome [14]

O=CN1CCCCC1
inactive: outcome [1] | outcome [2] | Potency [3] | outcome [4] | outcome [5] | outcome [16] | outcome [6] | Potency [7] | outcome [8] | Potency [9] | outcome [10] | outcome [11] | outcome [12] | outcome [13] | outcome [14]

CN(C)c1cc(NC(=O)CNC(C)(C)C)c(O)c2c1C[C@H]1C[C@H]3[C@H](N(C)C)C(=O)C(C(N)=O)=C(O)[C@@]3(O)C(=O)C1=C2O
inactive: outcome [1] | outcome [2] | Potency [3] | Potency [15] | outcome [5] | outcome [16] | Potency [7] | outcome [8] | Potency [17] | outcome [10] | outcome [12] | outcome [13] | outcome [19] | activity change, positive = activation [20] 1.19% [at 42.5 µM] | outcome [14]

CC(C)(Sc1cc(C(C)(C)C)c(O)c(C(C)(C)C)c1)Sc1cc(C(C)(C)C)c(O)c(C(C)(C)C)c1
inactive: outcome [1] | outcome [2] | Potency [3] | Potency [15] | outcome [5] | outcome [16] | outcome [8] | Potency [17] | Potency [9] | outcome [10] | outcome [11] | outcome [13] | outcome [19] | activity change, positive = activation [20] 3.41% [at 42.5 µM] | outcome [14]

CCCCCCCOC(C)=O
inactive: outcome [1] | outcome [2] | Potency [3] | outcome [4] | outcome [5] | outcome [16] | outcome [8] | Potency [9] | outcome [10] | outcome [11] | outcome [13] | outcome [14]

O=S(=O)(O)c1ccc(Cl)cc1
inactive: outcome [1] | outcome [2] | Potency [3] | outcome [4] | outcome [5] | outcome [16] | outcome [6] | Potency [7] | outcome [8] | outcome [10] | outcome [11] | outcome [12] | outcome [14]

N#Cc1ccccc1C#N
inactive: outcome [1] | outcome [2] | Potency [3] | Potency [15] | outcome [5] | outcome [16] | outcome [8] | outcome [10] | outcome [11] | outcome [12] | outcome [13] | outcome [14]
